The text below walks through data of PubChem BioAssay (Tox21).

A number with no mark means an inactive call. Activity calls are given as the source filed them. Unless noted, calls come from the whole dose curve; as a rule, active = well fitted curve in the direction sought with a large enough effect in the repeat runs; inconclusive = weak or mixed curves; inactive = no such curve, though single readings can be large; an effect the other way counts as inactive or inconclusive.

Assay [1] in a line: qHTS assay to identify small molecule antagonists of the thyroid receptor (TR) signaling pathway - cell viability counter screen (AID 743064). Note: nearly all actives have a fitted effect of over 50% in size. The method in brief:
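Plate GH3.TRE-Luc cells; incubate 4 h at 37 °C; add compound, then T3 to 1 nM final; incubate 23.5 h; add CellTiter-Fluor; incubate 30 min at 37 °C, 5% CO2; read fluorescence.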

Assay [2] is described as follows: qHTS assay to identify small molecule antagonists of the thyroid receptor (TR) signaling pathway (AID 743065). Note: series mostly up to about 70 µM; nearly all actives have a fitted effect of over 55% in size. An outline of the steps:
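Antagonism measured as loss of luciferase signal in GH3 cells stably carrying a TRE-luciferase reporter, co-treated with compound and T3 (1 nM final) for 23.5 h at 37 C. Viability was read in the same well by CellTiter-Fluor.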
(In general: In qHTS, concentration-response curves come from the screen itself.)

Assay [3] deals with thyroid hormone receptor (rat, GH3 cells). The assay is described as follows: qHTS assay to identify small molecule agonists of the thyroid receptor (TR) signaling pathway (AID 743066; calls by dose curve).
Assay [4] deals with Estrogen receptor (Homo sapiens) (UniProt P03372). The assay is described as follows: qHTS assay to identify small molecule antagonists of the estrogen receptor alpha (ER-alpha) signaling pathway (AID 743069; active = well fitted curve in the direction sought with a large enough effect in the signal ratio in the repeat runs, not every such curve was filed as active; inconclusive = weak or mixed curves, or effect the other way; inactive = no such curve, though single readings can be large or run the other way; the % refers to the signal ratio; note: potency is the fitted concentration of half-maximal effect). An outline of the steps:
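Antagonist mode: compounds in DMSO were co-added with 17beta-estradiol to ER-alpha-bla HEK293 cells (2% charcoal-stripped serum) and left 18 h at 37C. Reporter inhibition was measured as FRET fluorescence after 2 h LiveBLAzer substrate at room temperature.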

A short description of assay [5]: qHTS assay to identify small molecule antagonists of the estrogen receptor alpha (ER-alpha) signaling pathway - cell viability counter screen (AID 743074; calls by dose curve;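 note: HEK293 cells carrying ER-alpha-UAS-bla reporter stimulated with 17beta-estradiol; nearly all actives have a fitted effect of over 45% in size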).
Assay [6] has as its target Estrogen receptor (Homo sapiens) (UniProt P03372). As to the kind of experiment: qHTS assay to identify small molecule agonists of the estrogen receptor alpha (ER-alpha) signaling pathway (AID 743075; calls by dose curve;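 note: HEK293 GripTite cells with ER-alpha and UAS-driven beta-lactamase reporter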; note: potency is the fitted concentration of half-maximal effect).
The target is the same in assay [7]. As to the kind of experiment: qHTS assay to identify small molecule agonists of the estrogen receptor alpha (ER-alpha) signaling pathway using the BG1 cell line (AID 743079). Note: nearly all actives have a fitted effect of over 20% in size. Note: potency is the fitted concentration of half-maximal effect.
Assay [8] is described as follows: qHTS assay to identify small molecule antagonists of the estrogen receptor alpha (ER-alpha) signaling pathway using the BG1 cell line (AID 743080; calls by dose curve;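 note: BG1 cells stimulated with 17beta-estradiol alongside compound; series mostly up to about 70 µM; nearly all actives have a fitted effect of over 25% in size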). An outline of the steps: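 Quantitative HTS on the Tox21 10K library: BG1 cells with endogenous ER-alpha and ERE-luciferase reporter, 17beta-estradiol stimulation, 21.5 h compound exposure, luminescence endpoint with parallel fluorescence cytotoxicity counter-read.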

A short description of assay [9]: qHTS assay to identify small molecule antagonists of the estrogen receptor alpha (ER-alpha) signaling pathway using the BG1 cell line - cell viability counter screen (AID 743081).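 Note: compound given together with 17beta-estradiol as the ER stimulus; series mostly up to about 70 µM; nearly all actives have a fitted effect of over 45% in size.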
Assay [10] has as its target Aromatase (Homo sapiens) (UniProt P11511). The assay is described as follows: qHTS assay to identify aromatase inhibitors (AID 743083). Note: series mostly up to about 70 µM; nearly all actives have a fitted effect of over 55% in size.
The nature of assay [11]: qHTS assay to identify aromatase inhibitors - cell viability counter screen (AID 743084).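 Note: cells stimulated with testosterone during compound exposure; nearly all actives have a fitted effect of over 55% in size.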
Assay [12] concerns the target Aryl hydrocarbon receptor (Homo sapiens) (UniProt P35869). The assay is described as follows: qHTS assay to identify small molecule that activate the aryl hydrocarbon receptor (AhR) signaling pathway (AID 743085).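 Note: HG2L7.5c1 human HepG2 liver cells with stably integrated DRE-driven firefly reporter; series mostly up to about 70 µM; nearly all actives have a fitted effect of over 15% in size.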 The method in brief:
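Steps: seed HepG2-AhR-luc cells; allow 5 h at 37C; pin-transfer test compound or vehicle; incubate 24 h at 37C; add viability dye (30 min, 37C) and read fluorescence; add luciferase substrate (30 min, RT) and read luminescence.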

A short description of assay [13]: qHTS assay to identify small molecule that activate the aryl hydrocarbon receptor (AhR) signaling pathway - cell viability counter screen (AID 743086).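 Note: HepG2 liver cells carrying the AhR DRE luciferase reporter; series mostly up to about 70 µM; nearly all actives have a fitted effect of over 45% in size.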 The method in brief:
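Cytotoxicity counter screen: CellTiter-Fluor signal (30 min, 37 C) in 4000 HepG2 cells/well carrying the DRE-luciferase reporter, following 24 h compound exposure at 37 C.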

For assay [14], the target named is Peroxisome proliferator-activated receptor gamma (Homo sapiens) (UniProt P37231). The assay is described as follows: qHTS assay to identify small molecule agonists of the peroxisome proliferator-activated receptor gamma (PPARg) signaling pathway (AID 743094; active = well fitted activation curve with a large enough effect in the signal ratio in the repeat runs, not every such curve was filed as active; inconclusive = weak or mixed curves, or effect the other way; inactive = no such curve, though single readings can be large or run the other way; the % refers to the signal ratio). The method in brief:
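Agonist activity was taken from a beta-lactamase reporter (FRET substrate, 1 h at room temperature) in HEK293H cells carrying a PPARg UAS-bla construct. Compounds in DMSO were incubated 17 h at 37C after a 5 h cell pre-incubation.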

Assay [15] has the same target. The assay is described as follows: qHTS assay to identify small molecule antagonists of the peroxisome proliferator-activated receptor gamma (PPARg) signaling pathway (AID 743191; calls by dose curve; note: series mostly up to about 63 µM; nearly all actives have a fitted effect of over 30% in size). The method in brief:
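Beta-lactamase reporter under UAS control in HEK293H PPARg-bla cells; compound treatment 17 h at 37C. Read-out: fluorescence intensity after 1 h room-temperature incubation with LiveBLAzer B/G FRET substrate.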

Assay [16] in a line: qHTS assay to identify small molecule antagonists of the peroxisome proliferator-activated receptor gamma (PPARg) signaling pathway - cell viability counter screen (AID 743194). Note: nearly all actives have a fitted effect of over 55% in size. An outline of the steps:
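Viability was measured as CellTiter-Glo luminescence in GeneBLAzer PPARg UAS-bla HEK293H cells. These cells had been exposed 17 h at 37 C to compounds together with rosiglitazone at 50 nM final, with the beta-lactamase readout taken in the same wells.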

A short description of assay [17]: qHTS assay for small molecule agonists of the antioxidant response element (ARE) signaling pathway (AID 743202; active = well fitted activation curve with a large enough effect in the signal ratio in the repeat runs, not every such curve was filed as active; inconclusive = weak or mixed curves, or effect the other way; inactive = no such curve, though single readings can be large or run the other way; the % refers to the signal ratio). An outline of the steps:
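After 16 hours of compound treatment at 37 C, HepG2 cells with a stably integrated ARE-driven beta-lactamase reporter were loaded 2 hours at room temperature with LiveBLAzer B/G FRET substrate and fluorescence intensity measured.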

Assay [18] is described as follows: qHTS assay for small molecule agonists of the antioxidant response element (ARE) signaling pathway - cell viability counter screen (AID 743203; calls by dose curve; note: nearly all actives have a fitted effect of over 55% in size). The method in brief:
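Viability counter screen: CellTiter-Glo luminescence, read after 30 min at room temperature, in ARE-bla HepG2 wells. Compound exposure lasted 16 h at 37C/5% CO2, following a 5 h pre-incubation of the cells after plating.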

The nature of assay [19]: qHTS assay for small molecule activators of the heat shock response signaling pathway - cell viability counter screen (AID 743209). Note: nearly all actives have a fitted effect of over 50% in size. An outline of the steps: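 Cytotoxicity counter screen run in the same wells as the heat-shock bla reporter assay: HeLa HSE-bla cells, 5 h compound exposure at 37 C, viability read by CellTiter-Glo luminescence.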
Assay [20] is described as follows: qHTS assay for small molecule activators of the heat shock response signaling pathway (AID 743210; active = well fitted activation curve with a large enough effect in the signal ratio in the repeat runs, with a control signal flat, not every such curve was filed as active; inconclusive = weak or mixed curves; the % refers to the signal ratio; note: series mostly up to about 63 µM). An outline of the steps:
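Compound exposure lasted 5 h at 37 C in HeLa cells carrying a heat-shock-element-driven beta-lactamase reporter. Read-out: fluorescence intensity after 2.5 h room-temperature loading with LiveBLAzer B/G FRET substrate.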
% is set by controls: 0 for no effect and ±100 for the full control effect.

Peroxisome proliferator-activated receptor gamma (Homo sapiens), sequence (P37231 whole entry, looked up): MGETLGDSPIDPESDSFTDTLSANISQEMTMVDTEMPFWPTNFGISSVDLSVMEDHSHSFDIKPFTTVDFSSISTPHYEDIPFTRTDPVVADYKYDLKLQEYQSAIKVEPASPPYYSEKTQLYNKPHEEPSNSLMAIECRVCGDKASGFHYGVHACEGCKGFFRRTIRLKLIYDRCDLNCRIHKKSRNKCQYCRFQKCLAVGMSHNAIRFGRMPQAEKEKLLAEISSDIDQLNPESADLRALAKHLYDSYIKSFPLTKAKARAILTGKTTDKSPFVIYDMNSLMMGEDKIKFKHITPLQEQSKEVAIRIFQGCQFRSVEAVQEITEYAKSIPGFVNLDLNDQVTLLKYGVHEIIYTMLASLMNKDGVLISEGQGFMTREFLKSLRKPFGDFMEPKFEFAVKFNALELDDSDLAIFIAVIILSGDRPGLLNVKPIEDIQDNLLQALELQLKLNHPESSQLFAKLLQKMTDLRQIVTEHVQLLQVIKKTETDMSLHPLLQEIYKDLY
Aryl hydrocarbon receptor (Homo sapiens), sequence (P35869 whole entry, looked up): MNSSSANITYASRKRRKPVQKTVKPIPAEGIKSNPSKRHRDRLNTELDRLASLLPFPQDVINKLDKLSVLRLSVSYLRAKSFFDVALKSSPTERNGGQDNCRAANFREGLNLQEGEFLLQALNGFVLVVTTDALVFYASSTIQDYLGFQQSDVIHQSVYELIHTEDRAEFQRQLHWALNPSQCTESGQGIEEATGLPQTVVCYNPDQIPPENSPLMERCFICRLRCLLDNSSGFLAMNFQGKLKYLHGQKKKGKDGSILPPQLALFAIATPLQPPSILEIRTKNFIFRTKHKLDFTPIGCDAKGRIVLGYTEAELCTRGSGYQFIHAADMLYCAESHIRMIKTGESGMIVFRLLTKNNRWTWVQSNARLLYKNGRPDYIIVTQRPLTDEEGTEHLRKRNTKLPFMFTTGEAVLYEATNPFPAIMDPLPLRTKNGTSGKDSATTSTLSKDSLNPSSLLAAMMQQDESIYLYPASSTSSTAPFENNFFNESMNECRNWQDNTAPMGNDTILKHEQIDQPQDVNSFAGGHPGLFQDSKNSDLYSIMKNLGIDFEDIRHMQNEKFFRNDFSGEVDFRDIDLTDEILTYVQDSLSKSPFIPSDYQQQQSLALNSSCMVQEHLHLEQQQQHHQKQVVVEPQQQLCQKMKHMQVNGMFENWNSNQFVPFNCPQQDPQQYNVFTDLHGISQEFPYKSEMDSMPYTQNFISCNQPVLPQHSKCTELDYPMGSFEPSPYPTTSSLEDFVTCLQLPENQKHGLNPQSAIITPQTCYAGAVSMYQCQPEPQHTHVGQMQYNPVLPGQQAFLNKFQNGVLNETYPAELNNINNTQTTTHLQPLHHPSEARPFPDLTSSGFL
Aromatase (Homo sapiens), sequence (P11511 whole entry, looked up): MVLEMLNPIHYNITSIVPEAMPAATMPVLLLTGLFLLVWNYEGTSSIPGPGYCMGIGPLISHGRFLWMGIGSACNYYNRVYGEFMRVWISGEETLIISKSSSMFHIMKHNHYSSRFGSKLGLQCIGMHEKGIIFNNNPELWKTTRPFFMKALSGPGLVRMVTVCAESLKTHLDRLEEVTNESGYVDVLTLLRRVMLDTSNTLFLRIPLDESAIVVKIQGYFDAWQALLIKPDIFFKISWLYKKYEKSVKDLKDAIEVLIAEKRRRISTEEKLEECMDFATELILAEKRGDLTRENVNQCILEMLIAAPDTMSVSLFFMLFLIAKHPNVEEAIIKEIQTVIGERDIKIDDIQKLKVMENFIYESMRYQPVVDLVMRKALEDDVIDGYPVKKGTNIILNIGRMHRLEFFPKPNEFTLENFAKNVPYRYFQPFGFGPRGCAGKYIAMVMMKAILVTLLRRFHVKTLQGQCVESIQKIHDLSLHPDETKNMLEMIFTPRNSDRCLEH
Estrogen receptor (Homo sapiens), sequence (P03372 whole entry, looked up): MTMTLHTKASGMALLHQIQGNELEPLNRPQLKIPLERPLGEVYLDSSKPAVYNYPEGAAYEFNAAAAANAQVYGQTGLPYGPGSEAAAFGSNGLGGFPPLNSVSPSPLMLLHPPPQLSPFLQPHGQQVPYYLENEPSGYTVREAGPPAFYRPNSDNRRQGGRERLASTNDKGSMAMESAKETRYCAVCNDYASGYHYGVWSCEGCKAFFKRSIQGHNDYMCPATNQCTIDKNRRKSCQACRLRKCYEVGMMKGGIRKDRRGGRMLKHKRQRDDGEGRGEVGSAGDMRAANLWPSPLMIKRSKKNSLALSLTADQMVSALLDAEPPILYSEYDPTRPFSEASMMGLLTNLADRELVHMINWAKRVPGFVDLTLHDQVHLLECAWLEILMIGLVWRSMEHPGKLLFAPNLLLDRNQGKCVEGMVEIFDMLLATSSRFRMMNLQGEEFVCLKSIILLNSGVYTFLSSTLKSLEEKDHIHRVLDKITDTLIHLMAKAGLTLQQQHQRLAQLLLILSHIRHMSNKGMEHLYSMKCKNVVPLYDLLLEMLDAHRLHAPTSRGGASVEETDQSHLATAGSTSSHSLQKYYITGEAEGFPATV

Consider `CCCCN(CCO)CCO`, for which the Potency entry in assay [1], in assay [2], in [3], in [4], in assay [6] and in assay [7] was “inactive” in each case. Besides, the Potency entry in [8], in assay [10], in [11], in assay [12], in assay [13] and in assay [16] was “inactive” each time. Moreover, the Potency entry in [17] was “inactive”. The call in [5], in [9], in assay [14], in assay [15], in assay [18] and in assay [19] was inactive. For the same compound, the compound was called inactive in [20].

For the compound `Oc1cc(O)c2c(c1)O[C@H](c1ccc(O)c(O)c1)[C@H](O)C2`, the Potency result in assay [1], in [2], in assay [3], in [4], in assay [6] and in [7] was “inactive” each time. Further, the Potency entry in assay [8], in assay [10], in assay [11], in assay [12] and in [13] was “inactive” in each case. Also, the result in [5], in [9], in [14], in assay [15], in assay [18] and in assay [19] was inactive. In addition, in assay [20], the outcome was inactive.

For `NCC[C@H](O)C(=O)N[C@@H]1C[C@H](N)[C@@H](O[C@H]2O[C@H](CN)[C@@H](O)[C@H](O)[C@H]2O)[C@H](O)[C@H]1O[C@H]1O[C@H](CO)[C@@H](O)[C@H](N)[C@H]1O`, the Potency entry in [1], in assay [2], in assay [3], in assay [4], in assay [6] and in assay [8] was “inactive” throughout. For the same compound, the Potency entry in assay [10], in assay [11], in [12] and in assay [13] was “inactive” each time. The outcome in assay [5], in assay [9] and in assay [14] was inactive. For the same compound, in [7], the Potency was 23.7 µM (active). For the same compound, the ratio activity, negative = inhibition in [15] is 0.895% [at 0.55 µM]. The activity change, negative = cytotoxicity in [16] was 0.328% [at 0.55 µM]; in assay [19], -14.9% [at 0.55 µM]. Further, the figures for the activation in assay [17] and in [20] were 2.58% [at 0.756 µM] and 0.848% [at 0.55 µM], respectively. In addition, the viability change, negative = cytotoxic in assay [18] is -0.425% [at 0.756 µM].

As for `O=[N+]([O-])c1ccc(Oc2ccc([N+](=O)[O-])cc2)cc1`, the Potency entry in [1], in assay [2], in assay [3], in assay [4], in assay [6] and in [7] was “inactive” throughout. The Potency entry in assay [8], in [10], in assay [11], in [12], in assay [13] and in [16] was “inactive” throughout. In addition, the Potency entry in [17] was “inactive”. Moreover, the call in [5], in assay [9], in assay [14], in assay [18], in [19] and in [20] was inactive.

Take `CC(C)[C@H](N)C(=O)OCCOCn1cnc2c(=O)[nH]c(N)nc21`: the Potency entry in assay [1], in assay [2], in assay [3], in [4], in assay [6] and in assay [7] was “inactive” in each case. Moreover, the Potency entry in assay [8], in assay [10], in assay [11], in [12], in assay [13] and in [16] was “inactive” in each case. Besides, the Potency entry in assay [17] is “inactive”. Besides, the call in assay [5], in assay [9], in assay [14], in [18], in [19] and in [20] was inactive.

Regarding `C(=C(c1ccccc1)c1ccccc1)c1ccccc1`, the Potency result in assay [1], in [2], in [3], in assay [8], in assay [10] and in assay [11] was “inactive” each time. For the same compound, the Potency entry in assay [12], in [13] and in [16] was “inactive” in each case. In addition, the results for the Potency in assay [4], in assay [6] and in assay [7] were 54.9 µM [inconclusive] (active), 7.76 µM [inconclusive] (active) and 2.43 µM (active), respectively. Moreover, the compound was classed as inactive in assay [5], in assay [9], in [14], in assay [18], in assay [19] and in [20].

In the case of `C=CCn1c(=O)n([C@@H]2O[C@H](CO)[C@@H](O)[C@H]2O)c2nc(N)[nH]c(=O)c21`, the Potency result in assay [1], in [2], in assay [3], in assay [4], in [6] and in [7] was “inactive” each time. Also, the Potency entry in [8], in assay [10], in [11], in assay [12], in assay [13] and in assay [16] was “inactive” in each case. In assay [17], the Potency result was “inactive”. Besides, the result in [5], in [9], in assay [14], in [18] and in assay [19] was inactive.
